Drawing on PubChem BioAssay AID1490 (National Center for Advancing Translational Sciences (NCATS), 2009), this text covers Potency and largest response in the series, negative = inhibition for 48 molecules.

Hit rate of the full screen: of about 310,000 compounds, about 11,000 (3.5%) were called active. Another 4% or so got no clear call; they are omitted. For the sample, actives were picked, then their nearest neighbours and some compounds at random. A number with no mark means an inactive call. The call rests on the fitted dose curve; in most records, active means well fitted inhibition curve with a large enough effect; inconclusive means small, poorly fitted or top-dose-only effect, or another doubt; inactive means no such curve, though single readings can be large or run the other way.
Potency means the concentration at half of the fitted maximal effect.

In this test the target is 4'-phosphopantetheinyl transferase ffp (Bacillus subtilis) (UniProt Q9F4F7). The experiment in a line: qHTS Assay for Inhibitors of Bacillus subtilis Sfp phosphopantetheinyl transferase (PPTase).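 Further: the enzyme is Sfp with the accession as filed and its product quenches rhodamine fluorescence.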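 On largest response in the series, negative = inhibition: 0% = enzyme reaction without inhibitor and -100% = no enzyme wells.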 Conditions: Biochemical Sfp PPTase activity. The method, boiled down: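 Step 1, compound plus 15 nM Sfp-PPTase, 15 min, room temperature. Step 2, add rhodamine-CoA (5 uM) and BHQ-2-YbbR (12.5 uM). Step 3, read 525/598 nm fluorescence at 0 and 30 min.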
In general terms: qHTS replaces the single test concentration by a dilution series.
Turning to `Cc1nn2c(c1-c1ccccc1)N=C(c1ccco1)CC2c1ccccc1` (stereo not drawn), the Potency was 15.8 µM (active).

For `O=C(CCCn1c(SCC(=O)c2ccccc2)nc2ccccc2c1=O)NCC1CCCO1` (stereo not drawn), the largest response in the series, negative = inhibition was -21.1%.

As for `CCC(NC(=O)c1ccccc1NC(=O)c1ccccc1)C(=O)NNC(=O)CSc1nc2ccccc2o1` (stereo not drawn), the largest response in the series, negative = inhibition was -1.67%.

Take `CCCN1CCN(C(=O)CCCNC(=O)c2ccc(Cl)cc2)CC1`: the largest response in the series, negative = inhibition was 8.54%.

Consider `Cc1ccc(S(=O)(=O)CC(=O)NC(C)c2ccccc2)cc1` (stereo not drawn), for which the largest response in the series, negative = inhibition was 12.8%.

For the molecule `O=c1[nH]c2ccccc2n2c(-c3ccccc3)nnc12`, the Potency was 1.26 µM (active).

Take `CC(Sc1nnc2c(n1)C1CCC2(C)C1(C)C)C(=O)Nc1ccccc1` (stereo not drawn): the largest response in the series, negative = inhibition is 6.3%.

Regarding `COc1ccccc1N1CCN(C(=O)c2cc(=O)c3cc(C)ccc3o2)CC1`, the largest response in the series, negative = inhibition is -2.28%.

With `C=CCn1c(SCC(=O)NCC2CCCO2)nc2sc(C)c(C)c2c1=O` (stereo not drawn), the largest response in the series, negative = inhibition is 13.7%.

Consider `CCCn1c(C2CCCN2c2nc(-c3ccc(C)cc3)cs2)nc2cc(Cl)c(N3CCCCC3)cc21` (stereo not drawn), for which the largest response in the series, negative = inhibition is -23.2%.

On to `CCC(=O)Nc1sc(C(=O)N2CCCCC2)c(C)c1C#N`, for which the largest response in the series, negative = inhibition is 8.83%.

Take `Cc1nc2c(c(=O)n1Cc1ccco1)c1nc3ccccc3nc1n2Cc1ccccc1`: the Potency is 8.91 µM (active).

On to `COc1cc(Cl)ccc1OCc1cc(C(=O)N(C)CCc2c(C)n[nH]c2C)no1`, for which the largest response in the series, negative = inhibition was 11.4%.

Regarding `NC(=O)c1c(NC(=O)CSc2nc(N)cc(=O)[nH]2)sc2c1CCCC2`, the largest response in the series, negative = inhibition is -28%.

As for `COC(=O)C(CC(C)C)NS(=O)(=O)c1cc(Br)ccc1Br` (stereo not drawn), the largest response in the series, negative = inhibition was 6.49%.

As to `COc1ccc(C(C)NC(=O)C23CC4CC(CC(C4)C2)C3)cc1` (stereo not drawn), the largest response in the series, negative = inhibition is 5.95%.

With `CCOC(=O)CSc1nnc(-c2ccco2)n1C`, the largest response in the series, negative = inhibition is -9.26%.

As to `O=C1NC(=O)C(c2ccc(Cl)cc2)N1` (stereo not drawn), the largest response in the series, negative = inhibition was -0.697%.

For `Cc1cc(=O)oc2c(C)c(OCC(=O)NCCc3ccc(S(N)(=O)=O)cc3)ccc12`, the largest response in the series, negative = inhibition is 11%.

For the molecule `COCCCNC(=O)[C@H]1N2C(=O)c3ccccc3C2SC1(C)C` (stereo partly drawn), the Potency was 56.2 µM (active).

Regarding `CC1=C(C(=O)Nc2ccccc2)C(c2cccs2)C(C#N)=C(SCC#N)N1` (stereo not drawn), the Potency was 39.8 µM (active).

For the molecule `O=C(N/N=C/c1ccccn1)c1cccnc1`, the Potency was 2 µM (active).

For `Cc1cccc(Oc2c([N+](=O)[O-])c(=O)n(C)c3ccccc23)c1`, the Potency is 6.31 µM (active).

As to `COc1cc(/C=C2/C(=O)ON=C2C)ccc1OCc1ccccc1F`, the Potency is 56.2 µM (active).

For `CCCCC/C=C\C[C@H](O)/C=C/C=C/C=C/[C@@H](O)CCCC(=O)O`, the largest response in the series, negative = inhibition was 6.53%.

For `C[C@H]1Cc2c(COc3ccccc3)nc3c(c2CO1)CN(C(=O)NCc1ccco1)CC3`, the largest response in the series, negative = inhibition was 2.41%.

Take `C/C(=C\c1ccccc1)C1NC(=O)c2c(sc3c2CCCC3)N1` (stereo not drawn): the largest response in the series, negative = inhibition was -9.45%.

In the case of `Cc1cccc(NC(=S)NC(=O)c2ccc(Br)o2)c1`, the largest response in the series, negative = inhibition is -10.9%.

Turning to `CCN1C(=O)/C(=c2\s/c(=C3\Sc4ccccc4N3C)c(=O)n2C)N(C)C1=S`, the largest response in the series, negative = inhibition is 1.11%.

On to `O=C(NC1Cc2ccccc2C1)c1cc(COc2cccc(C(F)(F)F)c2)on1`, for which the largest response in the series, negative = inhibition was 24%.

In the case of `COc1ccc(OCC(=O)Nc2nnc(-c3ccco3)s2)cc1`, the largest response in the series, negative = inhibition was -15%.

Turning to `CSc1ccccc1OCc1cc(C(=O)N(C)CCc2c(C)n[nH]c2C)no1`, the largest response in the series, negative = inhibition is 0.222%.

Consider `CN(C)C(=O)c1ccc(NC(=O)c2ccccc2-c2ccccc2)cc1`, for which the largest response in the series, negative = inhibition is -2.24%.

As to `Cc1cc(F)ccc1N1CCC(N2CCN(C)C(CCO)C2)CC1` (stereo not drawn), the largest response in the series, negative = inhibition was 6.62%.

For the molecule `COc1ccc(S(=O)(=O)/N=C2\C=C(NS(=O)(=O)c3ccccc3)C(=O)c3ccccc32)cc1`, the largest response in the series, negative = inhibition was -20.9%.

For the molecule `COc1ccc(N(Cc2cc3cc(OC)ccc3[nH]c2=O)S(C)(=O)=O)cc1`, the largest response in the series, negative = inhibition was -8.56%.

With `Cc1ccc(C)c(SCc2nc3sc(C(=O)O)c(C)c3c(=O)[nH]2)c1`, the largest response in the series, negative = inhibition is -17.2%.

`Cc1ccc2cccc(OCCCOc3ccccc3CO)c2n1`: the largest response in the series, negative = inhibition was 13.6%.

Consider `O=Cc1c(Nc2ccccc2Cl)nc2ccccn2c1=O`, for which the Potency is 31.6 µM (active).

With `Oc1ccccc1CN1CCN(C(c2ccccc2)c2ccccc2)CC1`, the largest response in the series, negative = inhibition is -13.4%.

`CCOC(=O)C1(Cc2ccccc2C)CCCN(S(C)(=O)=O)C1` (stereo not drawn): the largest response in the series, negative = inhibition was -1.45%.

For `COC(=O)C1=C(N)Oc2cc(C)[nH]c(=O)c2C1c1ccc(Cl)cc1` (stereo not drawn), the largest response in the series, negative = inhibition was 1.3%.

Turning to `COc1ccccc1N1CCN(/N=C/c2ccc(O)cc2O)CC1`, the largest response in the series, negative = inhibition was -7.55%.

For the molecule `CCOC(=O)C1(CCOc2ccccc2)CCN(Cc2ccc(C#CCCO)cc2)CC1`, the largest response in the series, negative = inhibition was 10.5%.

For `CC(O)c1ccc(OCCN(C)c2ccccn2)cc1` (stereo not drawn), the largest response in the series, negative = inhibition is -0.377%.

For the molecule `CC(C)NC(=O)c1ccc(Cl)cc1Cl`, the largest response in the series, negative = inhibition was 26.8%.

For the molecule `C=C(C)CNC(=S)N/N=C/c1ccccc1OCC(=O)O`, the Potency was 12.6 µM (active).

Take `O=C1CSC(=S)N1c1ccc(O)cc1`: the largest response in the series, negative = inhibition was -9.51%.
